A selection: hits, their analogues and other compounds. The true share with any hit is near 10%.
G9a block: qHTS Assay for Inhibitors of Histone Lysine Methyltransferase G9a; Histone-lysine N-methyltransferase EHMT2 (Homo sapiens), Q96KQ7; G9a H3K9 monomethylation, AlphaScreen, 2 h; Potency, µM (highest dose often 102 µM), for the others: at the top dose activity, negative = inhibition, most hits filed as inhibitors; 350,000 compounds, 8.8% hits; AID 504332, 2011; also: % is scaled to controls: 0 for no effect and ±100 for the full control effect; nearly all actives have a fitted effect of over 75% in size
Target sequence (Q96KQ7 913-1193 limits assumed): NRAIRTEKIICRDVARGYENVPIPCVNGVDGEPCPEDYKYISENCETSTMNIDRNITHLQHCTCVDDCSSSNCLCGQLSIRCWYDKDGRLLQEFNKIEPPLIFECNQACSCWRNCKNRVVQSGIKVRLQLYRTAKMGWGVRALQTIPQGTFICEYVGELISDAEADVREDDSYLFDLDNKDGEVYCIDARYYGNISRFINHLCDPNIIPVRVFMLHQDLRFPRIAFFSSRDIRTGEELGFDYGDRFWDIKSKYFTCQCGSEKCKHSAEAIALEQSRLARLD
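Using a bead-based AlphaScreen, monomethylated H3K9 product from 2 h room-temperature reactions (G9a 20 nM, peptide 500 nM, SAM 20 uM) was detected with 0.5 ug/mL rabbit anti-H3K9me1 antibody.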
HP1b chromo inh: HTS for Inhibitors of HP1-beta Chromodomain Interactions with Methylated Histone Tails; Chromobox protein homolog 1 (Homo sapiens), P83916; AlphaScreen HP1-beta / biotin-H3K9me3 peptide binding; 390,000 compounds, 0.56% hits; Potency, µM (doses to about 114 µM), for inactives: at the top dose activity change, negative = inhibition, usual class: inhibitors; AID 540317, 2011; also: nearly all actives have a fitted effect of over 70% in size
Target sequence (P83916 whole entry, looked up): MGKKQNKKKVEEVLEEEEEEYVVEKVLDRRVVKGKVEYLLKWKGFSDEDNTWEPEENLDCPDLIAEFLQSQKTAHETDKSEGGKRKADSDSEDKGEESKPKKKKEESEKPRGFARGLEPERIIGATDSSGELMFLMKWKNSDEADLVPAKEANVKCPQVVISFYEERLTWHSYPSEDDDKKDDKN
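AlphaScreen: HP1-beta (50 nM) preformed 30 min with biotin-H3(1-18)K9me3 peptide (50 nM) in PBS pH 7.4, 0.01% Tween-20. Compound added for 30 min at RT, then streptavidin donor/nickel chelate acceptor beads (10 ug/mL) for 30 min.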
BAZ2B block: qHTS Assay for Inhibitors of BAZ2B | AID 504333, 2011 | AlphaScreen BAZ2B-H3K14Ac peptide displacement | 360,000 compounds, 4.4% hits | Potency, µM (highest dose often 114 µM), for the others: top-dose activity change, negative = inhibition, most hits filed as inhibitors | Bromodomain adjacent to zinc finger domain protein 2B (Homo sapiens), Q9UIF8; also: % is scaled to controls: 0 for no effect and ±100 for the full control effect; nearly all actives have a fitted effect of over 60% in size
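BAZ2B (50 nM) with biotin-H3(5-23)K14Ac peptide (50 nM) in PBS pH 7.4, 0.01% Tween-20, preformed 30 min, then compound 30 min at room temperature; top concentration 110uM. AlphaScreen streptavidin donor/nickel chelate acceptor beads (10 ug/mL final), 20 min dark, signal read.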
JMJD2A Tudor: qHTS Assay for Inhibitors of JMJD2A-Tudor Domain | Lysine-specific demethylase 4A (Homo sapiens), O75164 | AlphaScreen JMJD2A-Tudor / H3K4me3 peptide binding | Potency, µM (series often up to 114 µM), inactives show at the highest dose activity change, negative = inhibition, hits mostly inhibitors | 390,000 compounds, 4.4% hits; also: % is scaled to controls: 0 for no effect and ±100 for the full control effect; nearly all actives have a fitted effect of over 50% in size
GLS inhibitor: qHTS for Inhibitors of Glutaminase (GLS); Glutaminase kidney isoform, mitochondrial (Homo sapiens), O94925; GLS enzymatic activity, qHTS titration; Potency, µM (highest dose often 45.5 µM), inactives show top-dose activity change, negative = inhibition, actives largely listed as inhibitors; 410,000 compounds, 0.21% hits; also: % is scaled to controls: 0 for no effect and ±100 for the full control effect
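Human kidney-isoform GLS in 45 mM KH2PO4 pH 8.2, 0.02% Tween-20, with compound, started with 1mM L-Glutamine (added stock). Glutamate oxidase/HRP/Amplex red coupled fluorescence read at start and after 30 min at RT.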
The depositor's hits bear a star; ? = inconclusive; nt = no result given; [ ] = another dose, or the depositor's remark. Calls follow the shape of the dose curve; as a rule, active = well fitted curve in the direction sought with a large enough effect; inconclusive = small, poorly fitted or top-dose-only effect, or another doubt; inactive = no such curve, though single readings can be large; an effect the other way counts as inactive or inconclusive. Potency is read from the fitted curve at half-maximal effect.

SMILES	G9a block	HP1b chromo inh	BAZ2B block	JMJD2A Tudor	GLS inhibitor
COc1ccc(NC(=O)c2ccc3c(c2)CCN3S(=O)(=O)c2ccc(C)cc2)cc1Cl	-24%[59 µM]	4%	-5%	-10%	-4%
Cc1ccc(NC(=O)C(OC(=O)c2ccc(F)cc2)c2ccccc2)cc1Cl (stereo not given)	21%[59 µM]	32%	4%	-12%	-4%
OC[C@@H]1CN(Cc2ccc3c(c2)OCO3)C[C@H](n2cnc3c(NCc4ccc(F)cc4)ncnc32)O1	nt	nt	nt	nt	-1%
COC(=O)N1CCC[C@@]2(CCN(Cc3cc(C(F)(F)F)cc(C(F)(F)F)c3)C2)C1	4%[12.7 µM]	nt	nt	nt	nt
O=c1c2cc(NC(=S)NCCN3CCCCCC3)ccc2nc2n1CCCCC2	?	6%	-21%	-32%	-16%
N#CC1=C(N)C(C#N)(C#N)C(c2cccnc2)C2CCCC=C12 (stereo not given)	45µM*	nt	-22%	nt	nt
CSCc1cc(N2CCCC2)nc(-c2ccccc2)n1	-23%	48%	-10%	-12%	1%
COc1cc(/C=C2\SC(=S)N(N3CCOCC3)C2=O)cc(OC)c1OC	13µM*	10%	12%	-19%	-4%
Fc1ccc(NC(=S)NCCN2CCOCC2)cc1	-22%	-18%	-27%	-17%	0%
CCOCCCNC(=O)c1cc2c(s1)-c1ccccc1SC2	10µM*	15%	3%	-3%	-3%
O=C1c2ccccc2NC(c2ccc(O)c(O)c2)N1c1ccccc1Cl (stereo not given)	45µM*	-5%	40µM*	-18%	-14%
CC(=O)c1c(C)[nH]c(C(=O)Nc2nc(C)cs2)c1C	-36%	13%	50µM*	-8%	2%
Clc1cc2cccnc2c2ccccc12	-25%[59 µM]	71%	63%	28%	6%
CSC1=NC(C)(C)C=C(/C=C/c2ccc(Cl)cc2)N1	28µM*	?	?	?	3%
Cc1ccc(C)c(Cn2c(=O)n(C(C)C)c(=O)c3oc4ccccc4c32)c1	4%[59 µM]	28%	1%	-14%	-11%
CC(C)(C)/C(O)=C/c1nc2cc(Cl)ccc2oc1=O	45µM*	23%	-25%	?	-24%
CCc1ccccc1N1CSC2=C(C#N)C(c3ccccc3F)CC(=O)N2C1 (stereo not given)	0.79µM*	?	56µM*	22µM*	0%
CNC(=O)c1ccsc1NC(=O)c1coc2ccccc2c1=O	50µM*	60%	-24%	-11%	-30%
Cc1nc(N/N=C/c2ccc(O)cc2O)cc(N2CCOCC2)n1	21%	33%	45µM*	79µM*	6%
O=C1/C(=C/c2cccs2)SC(=S)N1N1CCOCC1	?	35µM*	?	?	-6%
O=C(COCc1cc(-c2cccs2)on1)NCc1cccc(Cl)c1	20%[59 µM]	32%	31%	-4%	-7%
OCC1CCCN(C(=S)Nc2ccc(OC(F)F)cc2)C1 (stereo not given)	16%	34%	-6%	-2%	0%
Cn1c(NC(=O)c2ccccc2)cc(=O)n(C)c1=O	-37%	24%	-3%	-2%	3%
CN(C)c1ccc(C(=O)C(O)c2ccccc2Cl)cc1 (stereo not given)	nt	6%	nt	-10%	9%
COC(=O)C1=C(O)/C(=C\c2cc(C)n(-c3ccc(F)cc3)c2C)N=C1C	35µM*	-2%	nt	40µM*	-10%
SMILES	G9a block	HP1b chromo inh	BAZ2B block	JMJD2A Tudor	GLS inhibitor
CO/N=C/C(=N\Nc1ccc(OC)cc1)C(=O)c1ccc(OC)cc1	35µM*	-26%	?	?	8%
COc1cc(C(=O)NC(=S)N2CCCCCC2)cc(OC)c1OC	-3%	13%	-21%	-10%	-9%
O=C(O)COc1ccc(-c2nccc(-c3ccccn3)n2)cc1	?	?	79µM*	-34%[11.4 µM]	0%
O=[N+]([O-])c1ccccc1/C=N/n1c(-c2cccnc2)n[nH]c1=S	2.5µM*	9%	-27%	2.2µM*	1%
COc1ccc(-c2nc(NC(=O)c3ccco3)sc2C)cc1	nt	nt	nt	nt	-1%
O=C(CSc1ncc(C(=O)O)n1-c1ccc(F)cc1)NCc1ccc2c(c1)OCO2	45µM*	23%	10%	-7%	7%
Nc1ncnc2c1ncn2[C@@H]1O[C@H](C(=O)N[C@@H](CO)Cc2ccccc2)[C@@H](O)[C@H]1O	nt	nt	nt	nt	-13%
CCOC(=O)N1CCN(CCC(=O)c2ccc(Br)cc2)CC1	4µM*	4%	0%	?	-10%
O=C(O)CCc1ccc(-c2ccccc2)n1-c1cccc(Br)c1	16µM*	-22%	?	?	26%
O=C(CCSCc1ccccc1F)N1CCN(c2ccc(F)cc2)CC1	3%[59 µM]	13%	-16%	-22%	17%
CCCCCn1c(C)c2c(OCC)cccc(=O)c2c1C	-44%	0%	?	-24%	-4%
CCOC(=O)Cn1c(=O)n(CC2CCCO2)c2nc(-c3ccc(CC)cc3)nc(C(N)=O)c21 (stereo not given)	11%[59 µM]	31%[57 µM]	1%	-7%	5%
COC(=O)c1cc(NC(=O)c2ccccc2)c(=O)oc1C/C=N\OCc1ccc(Cl)cc1Cl	40µM*	0%	-9%	-30%	3%
CCSc1nc2c(c(-c3ccc(C)o3)c1C#N)CCCC2	?	58%	10%	84%	0%
c1ccc(-c2csc(Nc3ncccn3)n2)cc1	-1%[59 µM]	8%	8%	10%	3%
Cn1c(/C(C#N)=N/O)nc2ccccc21	?	7%	71µM*	?	4%
O=C1NN(c2ccccc2)C(=O)/C1=C\c1cccn1-c1ccc(Cl)c([N+](=O)[O-])c1	-18%	-12%	-26%	?	-29%
O=C(NCCc1ccccc1Cl)C1CCC(=O)N(CC2CCCCC2)C1 (stereo not given)	1%[59 µM]	20%	-8%	-9%	-4%
O=C(NNc1nc2c(F)cc(F)cc2s1)C1COc2ccccc2O1 (stereo not given)	40%	53%	0%	-10%	26%

Source: PubChem BioAssay
